Compound activity deposited in PubChem BioAssay by National Center for Advancing Translational Sciences (NCATS).
JMJD2A Tudor inh – JMJD2A Tudor domain (human) inhibition; AlphaScreen JMJD2A-Tudor / H3K4me3 peptide binding; Potency, µM (doses to about 114 µM), without a hit: at the top dose activity change, negative = inhibition, most hits filed as inhibitors; 390,000 tested, 4.4% active; AID 504339; note: % is set by controls: 0 for no effect and ±100 for the full control effect; nearly all actives have a fitted effect of over 50% in size
G9a block – blocks human histone lysine methyltransferase G9a | Q96KQ7 | G9a H3K9 monomethylation, AlphaScreen, 2 h | Potency, µM (highest dose often 102 µM), for the others: at the top dose activity, negative = inhibition, actives largely listed as inhibitors | 350,000 tested, 8.8% active; note: % is set by controls: 0 for no effect and ±100 for the full control effect; nearly all actives have a fitted effect of over 75% in size
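Quantitative HTS format: methyltransferase activity on a biotin-tagged H3K9 peptide is measured by AlphaScreen, using a rabbit anti-monomethyl-H3K9 antibody with streptavidin donor and anti-IgG acceptor beads. Final levels are 20 nM enzyme, 500 nM peptide, 20 uM SAM; 2 h RT.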
TDP1 block – blocks human tyrosyl-DNA phosphodiesterase 1; 350,000 tested, 0.28% active; AID 485290; recombinant TDP1, AlphaScreen DNA substrate cleavage; Potency, µM (top dose mostly 130 µM), for inactives: at the highest dose activity change, negative = inhibition, usual class: inhibitors; note: % is set by controls: 0 for no effect and ±100 for the full control effect; nearly all actives have a fitted effect of over 40% in size
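E. coli-derived human Tdp1, 1 nM final. Cpd preinc 15 min RT; substrate 15 nM final, 5 min RT; AS bead mix 10 ug/ml final, 10 min RT. Signal loss = tyrosine-FITC cleavage. No-enzyme wells = max signal.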
BAZ2B inh – BAZ2B (human) inhibition; 360,000 tested, 4.4% active; Potency, µM (doses to about 114 µM), inactives show at the top dose activity change, negative = inhibition, usual class: inhibitors; AlphaScreen BAZ2B-H3K14Ac peptide displacement; note: % is set by controls: 0 for no effect and ±100 for the full control effect; nearly all actives have a fitted effect of over 60% in size
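AlphaScreen displacement: compounds (up to 110uM) incubated 30 min at room temperature with a preformed 50 nM BAZ2B/50 nM biotinylated H3K14Ac peptide complex in PBS pH 7.4 with Tween-20. Donor and acceptor beads at 10 ug/mL final added, 20 min light-protected before reading.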
Sfp PPTase inh – Sfp phosphopantetheinyl transferase inhibition | Q9F4F7 | 310,000 tested, 3.5% active | Potency, µM, for inactives: largest response in the series, negative = inhibition, actives largely listed as inhibitors | AID 1490 | Biochemical Sfp PPTase activity, qHTS;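 note: the enzyme is Sfp with the accession as filed and its product quenches rhodamine fluorescence; 0% = enzyme reaction without inhibitor and -100% = no enzyme wells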
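Reaction rates are the 30-min fluorescence difference (ex 525, em 598 nm) in wells containing 15 nM Sfp, 5 uM rhodamine-CoA and 12.5 uM BHQ-2-YbbR at pH 7.6 with 10 mM MgCl2.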
HP1b binding inh – blocks HP1-beta chromodomain binding to methylated histone tails | 390,000 tested, 0.56% active | AlphaScreen HP1-beta / biotin-H3K9me3 peptide binding | P83916 | Potency, µM (titrated, usually from 114 µM), inactives show top-dose activity change, negative = inhibition, hits mostly inhibitors; note: nearly all actives have a fitted effect of over 70% in size
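HP1-beta protein (50 nM final) preincubated 30 min at room temperature with biotinylated H3(1-18)K9me3 peptide (50 nM) in PBS pH 7.4, 0.01% Tween-20, then compound added for 30 min. AlphaScreen streptavidin donor/nickel chelate acceptor beads (10 ug/mL final), 30 min dark, luminescence read.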
The depositor's hits bear a star; ? = inconclusive; . = not tested or not shown; [ ] = remark or other dose. Sampled rows, rich in hits. Any-hit rate of the full collection: about 12%. Calls come from the whole dose curve; as a rule, active = well fitted curve in the direction sought with a large enough effect; inconclusive = small, poorly fitted or top-dose-only effect, or another doubt; inactive = no such curve, though single readings can be large; an effect the other way counts as inactive or inconclusive. Potency is the fitted concentration of half-maximal effect.

SMILES	JMJD2A Tudor inh	G9a block	TDP1 block	BAZ2B inh	Sfp PPTase inh	HP1b binding inh
O=C(NNC(=S)NC(=O)c1ccc(Br)cc1)c1ccc([N+](=O)[O-])cc1	-32.9%	-9.1%[0.501 µM]	.	3.5%	-12.0%	-15.4%
CC(C)(C)c1ccc(S(=O)(=O)c2cnc(SCC(=O)Nc3ccc(F)c(Cl)c3)[nH]c2=O)cc1	?	-19.5%[59 µM]	.	-31.2%	.	19.6%
COc1ccc2[nH]cc(CCNc3ncncc3-c3cccc(C#N)c3)c2c1	.	-8.0%[0.501 µM]	.	.	-19.9%	.
CCNC(=S)N/N=C(\C)c1ccc2c(c1)OCCO2	-34.4%	16.7%[59 µM]	5.1%	?	26.3%	-20.2%
Cc1ccc(-c2nn3c(-c4ccco4)nnc3c3ccccc23)cc1S(=O)(=O)NCC1CCCO1 (centres undefined)	-21.3%[57.1 µM]	20µM*	5.8%	-25.2%	50.1µM*	8.1%
CCOc1ccccc1NC(=O)CN1CCN(Cc2ccccc2)CC1	-12.1%	16.4%	.	1.1%	3.0%	30.2%
Cc1[nH]c(N=Nc2ccccc2)nc1N=Nc1ccccc1	7.94µM*	7.94µM*	12.3%	6.31µM*	-17.9%	?
CNc1ccc(Br)cc(C(=O)/C=C/c2cc(OC)ccc2OC)c1=O	25.1µM*	4.47µM*	-9.7%	28.2µM*	-7.0%	-29.7%
CCOC(=O)c1cc(S(=O)(=O)NC2CCN(C(=O)OCC)CC2)cn1C	-13.9%	50.1µM*	2.8%	3.3%	-10.5%	27.8%
O=C(NCc1ccc(F)cc1)C1CCCN(c2cnccn2)C1 (centres undefined)	19.5%	8.9%	2.7%	-15.3%	11.5%	42.0%
O=C(CSc1nncc(=O)[nH]1)Nc1cccc([N+](=O)[O-])c1	-13.1%	-13.3%	6.1%[56.1 µM]	-20.5%	-5.1%	51.2%
CCN1C(=O)C2(C(C(=O)c3cc4ccccc4o3)=C(O)C(=O)N2CCCN(C)C)c2ccccc21 (centres undefined)	-13.7%	-32.9%	2.9%	-14.8%	32.5%	12.2%
COc1ccccc1CNc1ncncc1-c1ccccc1C	.	.	31.6µM*	.	-0.2%	.
CCNC(=O)c1ccccc1SCc1ccccc1	1.4%	?	5.5%	1.4%	-9.2%	47.1%
CCOC(=O)/C(=C/c1ccc(OC(=O)c2ccccc2)cc1)C(C)=O	8.5%	44.7µM*	5.3%	4.3%	?	49.9%
COc1ccc(NS(=O)(=O)c2ccc(O)c(NS(=O)(=O)c3ccc(NC(C)=O)cc3)c2)cc1	-9.5%	.	0.8%	.	.	41.5%
Cc1ccc(C)c(S(=O)(=O)N/N=C/c2ccc(F)cc2)c1	-22.5%	11.2µM*	0.0%	-3.7%	-29.2%	27.0%
CCCCCCNC(=O)CC(NS(=O)(=O)c1ccc(NC(C)=O)cc1)C(C)C (centres undefined)	-2.9%	39.8µM*	1.0%	1.6%	8.9%	44.0%
CCn1c(C)cc(/C=C2\SC(=O)N(CC(=O)Nc3ccc(C)c(C)c3)C2=O)c1C	-5.5%[57.1 µM]	17.6%	-1.0%	0.4%[57.1 µM]	?	32.4%
CCCOc1ccccc1/C=N/NC(=O)C1CC1	-4.1%	?	3.3%	-8.5%	-7.0%	26.8%
O=C(Cn1nc(-c2ccc3c(c2)OCCO3)ccc1=O)Nc1cccc(NC(=O)c2ccccn2)c1	.	4.9%	2.6%	-4.3%	-14.9%	.
CCOC(=O)c1c(N)sc2c1CCC(C)C2 (centres undefined)	-22.0%	?	-2.0%	?	50.1µM*	-8.6%
COc1ccc(-c2nc(-c3cccc(C)c3)nc(N3CCN(C)CC3)c2C#N)cc1	-19.3%	79.4µM*	1.0%	-7.1%[57.1 µM]	10.9%	9.4%
COc1ccccc1Nc1nc(-c2sc(N)nc2C)cs1	?	12.6µM*	.	?	50.1µM*	?
O=C(O)c1cccc(Nc2ncnc3sccc23)c1	-5.5%	39.8µM*	4.3%	-14.2%	-16.1%	32.6%
SMILES	JMJD2A Tudor inh	G9a block	TDP1 block	BAZ2B inh	Sfp PPTase inh	HP1b binding inh
Nc1ccc(Nc2ccccc2N)cc1	50.1µM*	?	7.8%	35.5µM*	2.8%	?
C[C@H](NC(=O)[C@H](Cc1ccccc1)n1c(=O)[nH]c2ccccc2c1=O)C(=O)N1CCC(C(=O)O)CC1	-7.5%	.	.	3.6%	22.3%	35.1%
O=C1OCC(CO)(CO)N=C1NNc1ccccc1Cl	?	5.62µM*	4.6%	-5.4%	-18.3%	-6.0%
COc1ccc(C2=Nn3c(nnc3-c3ccccc3OC)SC2)c(OC)c1	-19.3%	.	6.8%	.	-20.5%	.
O=C(N/N=C1/C[C@@H](O)[C@@H](O)[C@@H]2[C@@H]3C(=O)N(Cc4ccc5c(c4)OCO5)C(=O)[C@H]3CC[C@@H]12)OCc1ccccc1	.	.	6.9%[21 µM]	.	-1.8%	.
COc1ccc(NC(=O)c2sc(=S)[nH]c2N)cc1	35.5µM*	?	8.6%	?	56.2µM*	-27.2%
CC1C/C(=C/c2ccco2)C(=O)/C(=C/c2ccco2)C1 (centres undefined)	.	12.6µM*	0.0%	35.5µM*	?	.
Cc1cccc(-n2c(SCc3cc(=O)n4ccsc4n3)nc3ccccc32)c1	?	5.01µM*	-3.3%	-30.2%	6.3%	8.4%
O=C(COC(=O)c1ccccc1)Nc1ncc([N+](=O)[O-])s1	20µM*	.	.	.	.	?
Cn1c(=O)n(C)c2cc(NC(=O)CSc3nnc(-c4ccccc4O)n3-c3ccccc3)ccc21	-13.9%	-6.9%[12.7 µM]	7.7%	50.1µM*	14.6%	20.0%
CCOc1ccc(NCc2cccn2-c2nnc(N3CCC(C(=O)NCCCN4CCCCC4)CC3)s2)cc1	50.1µM*	39.8µM*	9.8%	39.8µM*	0.0%	?
CC1=CC(=O)C=C(C)C1=NOc1ccccc1[N+](=O)[O-]	-28.5%	25.1µM*	6.3%	0.8%	5.62µM*	4.9%
CCOc1cc(/C=C2\SC(=O)N=C2N)ccc1O	-12.9%	-20.1%[59 µM]	4.2%	3.7%	-0.5%	23.2%
COc1ccc(NC(=S)N2CCN(S(=O)(=O)c3ccc(F)cc3)CC2)cc1	-26.0%	.	2.9%	-12.6%	-0.5%	44.8%
Oc1c(Cl)cc(Cl)cc1/C=N/NC(=S)NC1CC2C=CC1C2 (centres undefined)	50.1µM*	-2.5%	5.7%	7.94µM*	12.7%	30.0%
N=c1c2c(-c3ccccc3)c(-c3ccccc3)n(Cc3ccco3)c2ncn1Cc1ccco1	50.1µM*	?	13.2%	25.1µM*	35.5µM*	?
O=C(O)CCSC1CC(=O)N(c2ccccc2)C1=O (centres undefined)	-12.6%	?	.	-14.4%	9.4%	-3.0%
Cc1cc2cc(CNC(=O)c3ccc4c(c3)OCO4)ccc2[nH]1	-33.9%	50.1µM*	4.8%	?	8.9%	-7.7%
CCOc1cccc(/C(O)=C2/C(=O)C(=O)N(Cc3ccco3)C2c2ccncc2)c1 (centres undefined)	?	44.7µM*	1.1%	?	-25.8%	42.0%
O=C(Nc1ccccc1)C(Cc1cccs1)c1nn[nH]n1 (centres undefined)	-14.9%	-35.4%[59 µM]	-5.6%	-24.8%	-8.1%	39.5%
